Screens deposited in PubChem by National Center for Advancing Translational Sciences (NCATS).
HP1b binding inh: HP1-beta chromodomain-methylated histone interaction inhibition; AlphaScreen HP1-beta / biotin-H3K9me3 peptide binding; Potency, µM (series often up to 114 µM), most hits filed as inhibitors; 0.56% of 390,000 active; also: nearly all actives have a fitted effect of over 70% in size
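Compound inhibition of the preformed complex between 50 nM HP1-beta and 50 nM biotinylated H3K9me3 peptide was read by AlphaScreen. Buffer was PBS pH 7.4 with 0.01% Tween-20. Incubations ran 30 min at room temperature, with 10 ug/mL donor/acceptor beads.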
BAZ2B block: BAZ2B (human) inhibition. Q9UIF8. Potency, µM (doses to about 114 µM), usual class: inhibitors. 4.4% of 360,000 active. AlphaScreen BAZ2B-H3K14Ac peptide displacement; also: nearly all actives have a fitted effect of over 60% in size
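Multi-concentration screen (max 110 uM) measuring displacement of acetylated histone H3 peptide from BAZ2B by AlphaScreen, using 50 nM protein, 50 nM peptide and 10 ug/mL streptavidin donor plus Ni-chelate acceptor beads.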
G9a inh: inhibitors of human histone lysine methyltransferase G9a. Q96KQ7. Potency, µM (highest dose often 102 µM), hits mostly inhibitors. G9a H3K9 monomethylation, AlphaScreen, 2 h. 8.8% of 350,000 active; also: nearly all actives have a fitted effect of over 75% in size
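Enzyme 20 nM + cpd, 15 min RT; add b-H3K9 pep 500 nM / SAM 20 uM; 2 h RT; anti-H3K9me1 Ab 0.5 ug/mL + SA donor / anti-rabbit acceptor beads 20 ug/mL each, 10 min; AlphaScreen read.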
JMJD2A Tudor inh: JMJD2A Tudor domain (human) inhibition; Potency, µM (top dose mostly 114 µM), actives largely listed as inhibitors; AlphaScreen JMJD2A-Tudor / H3K4me3 peptide binding; O75164; AID 504339; 4.4% of 390,000 active; also: nearly all actives have a fitted effect of over 50% in size
Target sequence (O75164 whole entry, looked up, the tested form may be a part): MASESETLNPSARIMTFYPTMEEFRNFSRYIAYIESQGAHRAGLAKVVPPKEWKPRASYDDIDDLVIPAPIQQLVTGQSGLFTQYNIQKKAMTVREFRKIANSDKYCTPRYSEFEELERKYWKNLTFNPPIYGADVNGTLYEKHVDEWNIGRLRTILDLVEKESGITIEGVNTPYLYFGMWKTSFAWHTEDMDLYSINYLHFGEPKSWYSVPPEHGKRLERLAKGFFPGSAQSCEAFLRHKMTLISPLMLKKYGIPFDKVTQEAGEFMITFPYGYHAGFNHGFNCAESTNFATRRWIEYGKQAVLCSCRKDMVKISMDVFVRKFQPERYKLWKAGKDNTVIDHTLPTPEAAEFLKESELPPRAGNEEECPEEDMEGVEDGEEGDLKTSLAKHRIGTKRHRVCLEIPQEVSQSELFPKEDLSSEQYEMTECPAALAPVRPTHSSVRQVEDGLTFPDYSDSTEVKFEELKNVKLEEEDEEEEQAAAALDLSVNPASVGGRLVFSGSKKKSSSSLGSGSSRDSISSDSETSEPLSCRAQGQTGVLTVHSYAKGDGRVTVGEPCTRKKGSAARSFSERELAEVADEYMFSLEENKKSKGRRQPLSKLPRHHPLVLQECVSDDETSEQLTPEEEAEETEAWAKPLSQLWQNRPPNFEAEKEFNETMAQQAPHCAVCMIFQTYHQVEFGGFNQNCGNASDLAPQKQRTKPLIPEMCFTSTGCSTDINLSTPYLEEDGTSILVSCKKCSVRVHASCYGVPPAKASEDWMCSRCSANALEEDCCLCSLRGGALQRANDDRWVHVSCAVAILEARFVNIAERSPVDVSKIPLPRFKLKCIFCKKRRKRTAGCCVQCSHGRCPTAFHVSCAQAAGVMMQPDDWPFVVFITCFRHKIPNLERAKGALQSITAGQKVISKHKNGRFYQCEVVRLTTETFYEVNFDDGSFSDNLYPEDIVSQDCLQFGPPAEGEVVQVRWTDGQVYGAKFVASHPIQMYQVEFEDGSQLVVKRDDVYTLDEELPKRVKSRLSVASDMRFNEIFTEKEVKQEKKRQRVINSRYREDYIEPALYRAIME
GLS inhibitor: blocks human kidney-isoform glutaminase activity | O94925 | GLS enzymatic activity, qHTS titration | Potency, µM (highest dose often 45.5 µM), most hits filed as inhibitors | 0.21% of 410,000 active | AID 624170
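Read-out is an Amplex red fluorescence increase coupled through glutamate oxidase and HRP, measured before and after 30 min room-temperature incubation. hKGA is in 45 mM KH2PO4 (pH 8.2) with 0.02% Tween-20; glutamine added as 1mM solution.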
Of the large screens only hits and unclear results are named; the others gave an inactive call. Shown are actives, neighbours in structure and some others; about 10% of the full set was active somewhere. Calls follow the shape of the dose curve; as a rule, active = well fitted curve in the direction sought with a large enough effect; inconclusive = small, poorly fitted or top-dose-only effect, or another doubt; inactive = no such curve, though single readings can be large; an effect the other way counts as inactive or inconclusive.

O=C(Nc1ccc(N=Nc2ccccc2)c(NC(=O)C2CCCO2)c1)C1CCCO1 (centres undefined)	HP1b binding inh inconclusive, BAZ2B block 28µM, G9a inh inconclusive, JMJD2A Tudor inh 35µM
O=C(N/N=C/c1ccccc1)c1ccc(CN2C(=O)c3cccc4cccc2c34)cc1	JMJD2A Tudor inh inconclusive
COc1cc(/C=C2\SC(=Nc3ccccc3)NC2=O)cc(Cl)c1O	G9a inh 45µM, JMJD2A Tudor inh inconclusive
O=C(Cc1ccc(Cl)cc1)NNC(=S)NC(=O)c1cccnc1	none (no result: G9a inh)
NC(=O)C1CCN(CC(O)CSc2ccccc2)CC1 (centres undefined)	none (no result: G9a inh)
CCOC(=O)C(=NC1CCS(=O)(=O)C1)NNc1ccc(Br)cc1 (centres undefined)	BAZ2B block inconclusive, G9a inh 10µM, JMJD2A Tudor inh inconclusive
CC(=O)c1cccc(NC(=O)c2nc(-c3ccccc3)oc2C)c1	none
CCc1cccc(C)c1NC(=O)Cn1c(NCCO)nc2ccccc21	none
O=c1c2ccccc2nc2n1CCN2	none
O=C(NCCCN1CCOCC1)C(=O)N/N=C/c1ccccc1O	BAZ2B block 28.2µM, JMJD2A Tudor inh 28.2µM
CC1CCN(C(=O)CN2C(=O)NC3(CCCc4ccccc43)C2=O)CC1 (centres undefined)	G9a inh inconclusive
NC(=O)CC1NC(=O)c2cc([N+](=O)[O-])cc(I)c2OCCC(C(N)=O)NC(=O)[C@@H]2CCCN2C1=O (some centres undefined)	G9a inh 79µM
OCCC1CN(Cc2cc(F)ccc2-n2cccn2)CCN1Cc1ccc(F)cc1 (centres undefined)	none
C#CCOCCOCCOCCNc1nc(N2CCN(C(=O)[C@H](CCCCN)n3cc([C@@H](N)CO)nn3)CC2)nc(N2CCN(C(=O)[C@H](CCCCN)n3cc([C@@H](N)CC(C)C)nn3)CC2)n1	JMJD2A Tudor inh 56µM (no result: BAZ2B block, G9a inh)
COc1cccc(/C=C2/C(=O)NN(c3ccccc3)C2=O)c1	BAZ2B block inconclusive, G9a inh 39.8µM, GLS inhibitor inconclusive
O=C(O)CCN1CCc2ccccc2C1c1ccncc1 (centres undefined)	G9a inh 50.1µM
COCCn1nnnc1CN(Cc1cccnc1)Cc1cc2cc(OC)ccc2[nH]c1=O	G9a inh inconclusive
CNC(=O)N(O)C1N(C)C(=O)N(CC(=O)OC)C1(C)C (centres undefined)	JMJD2A Tudor inh 16µM
[O-]c1c[n+](-c2ccccc2)no1	G9a inh 5µM
COC(=O)c1ccc(S(=O)(=O)N(C2CCCCC2)C2CCCCC2)n1C	none (no result: G9a inh)
CCCc1cc(-n2ccnc2)n2c(nc3ccccc32)c1C#N	G9a inh 40µM
COc1cccc(/C=N/Nc2nccnc2Cl)c1O	BAZ2B block 14µM, JMJD2A Tudor inh 40µM
CCN(c1ccccc1)S(=O)(=O)c1cccc(C(=O)NCC(c2ccc(OC)cc2)N2CCCCC2)c1 (centres undefined)	none (no result: HP1b binding inh, BAZ2B block, G9a inh, JMJD2A Tudor inh)
CCC(=O)Nc1ccc(N2CCOCC2)c(S(=O)(=O)Nc2ccc(OC)cc2)c1	BAZ2B block inconclusive
O=C(NCc1ccco1)c1c(F)cccc1Cl	none
CCN(Cc1ccncc1)C(=O)c1cc(COc2ccc(F)cc2Cl)on1	none (no result: G9a inh)
Cc1c(NC(=O)c2sc3c([N+](=O)[O-])cccc3c2Cl)cccc1-c1nc2ccccc2o1	G9a inh inconclusive
Cc1c(NC(=O)CN2CCN(c3ccc(O)cc3)CC2)c(=O)n(-c2ccccc2)n1C	HP1b binding inh inconclusive, G9a inh 6.3µM, JMJD2A Tudor inh 28µM (no result: BAZ2B block)
COCCCNCC(O)COc1ccccc1F (centres undefined)	HP1b binding inh inconclusive, JMJD2A Tudor inh 1.26µM
Cc1ccc2c(c1)c1c(n2CC(O)CNC2CCCCC2)CCCC1 (centres undefined)	HP1b binding inh inconclusive, BAZ2B block 50µM, G9a inh 40µM, JMJD2A Tudor inh 32µM
COc1ccc(Nc2nccc(-c3cccc(N)c3)n2)cc1	BAZ2B block 56µM
Cc1cc2ccccn2c1C(=O)c1nc(N2CCOCC2)ncc1Cl	BAZ2B block inconclusive, G9a inh 71µM, JMJD2A Tudor inh inconclusive
CC(=O)c1c(C)[nH]c(C(=O)OCC(=O)Nc2cccc(S(=O)(=O)N3CCCC3)c2)c1C	BAZ2B block 56µM
CCCC(=O)N1CCc2cc(-c3nc(N)sc3C)ccc21	G9a inh 40µM
